Reference: paper PMC4336329 (PLoS ONE, 2015)
Screen size: about 310,000 compounds; about 14,000 (4.5%) showed an effect of 50% or more. The effect is printed as a negative number. What follows is part of a selection rich in strong results, with near analogues and random picks from the rest.

These molecules were tested against human ether-à-go-go-related gene (hERG) potassium channel (human, UniProt Q12809) (assay: primary screen, population patch clamp on CHO cells stably expressing hERG; higher = less effect of the substance).
human ether-à-go-go-related gene (hERG) potassium channel, sequence (Q12809 whole entry, looked up): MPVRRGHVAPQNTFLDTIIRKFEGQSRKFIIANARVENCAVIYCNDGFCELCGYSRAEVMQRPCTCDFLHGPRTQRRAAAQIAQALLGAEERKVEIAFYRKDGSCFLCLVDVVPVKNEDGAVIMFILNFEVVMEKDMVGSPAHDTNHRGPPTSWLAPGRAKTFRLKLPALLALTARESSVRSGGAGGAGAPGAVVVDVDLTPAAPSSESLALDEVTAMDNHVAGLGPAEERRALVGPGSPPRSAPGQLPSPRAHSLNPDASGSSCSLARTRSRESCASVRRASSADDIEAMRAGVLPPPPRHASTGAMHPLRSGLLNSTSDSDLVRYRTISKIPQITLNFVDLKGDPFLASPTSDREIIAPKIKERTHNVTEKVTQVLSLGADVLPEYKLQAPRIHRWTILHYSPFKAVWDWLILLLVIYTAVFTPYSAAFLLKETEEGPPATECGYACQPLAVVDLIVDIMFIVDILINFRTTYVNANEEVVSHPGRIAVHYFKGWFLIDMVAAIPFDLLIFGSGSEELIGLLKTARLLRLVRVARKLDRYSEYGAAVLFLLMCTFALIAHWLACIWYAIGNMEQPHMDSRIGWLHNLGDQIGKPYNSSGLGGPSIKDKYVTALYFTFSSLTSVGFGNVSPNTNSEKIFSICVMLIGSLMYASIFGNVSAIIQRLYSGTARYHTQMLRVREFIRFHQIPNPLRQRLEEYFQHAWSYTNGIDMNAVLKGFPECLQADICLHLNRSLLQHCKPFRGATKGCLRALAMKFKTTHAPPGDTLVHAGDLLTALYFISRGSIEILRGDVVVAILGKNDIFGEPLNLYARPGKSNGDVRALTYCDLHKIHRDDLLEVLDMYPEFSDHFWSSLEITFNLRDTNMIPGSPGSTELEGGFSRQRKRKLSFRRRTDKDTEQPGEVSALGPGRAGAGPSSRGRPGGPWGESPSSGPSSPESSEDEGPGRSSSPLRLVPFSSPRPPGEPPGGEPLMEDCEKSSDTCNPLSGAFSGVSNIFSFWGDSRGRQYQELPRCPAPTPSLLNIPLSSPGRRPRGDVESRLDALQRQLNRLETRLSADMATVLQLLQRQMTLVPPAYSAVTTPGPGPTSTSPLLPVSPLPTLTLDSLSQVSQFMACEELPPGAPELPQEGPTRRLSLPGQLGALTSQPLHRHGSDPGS
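Further: peak tail current of the secondary pulse compared with the same well before compound.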

Structure (SMILES) | hERG current change (%, negative = inhibition) at 10uM
Cc1ccc(NC(=S)N2CCC(N(C)CC3CCCO3)CC2)cc1 (centres unmarked) | -4.57%
CN1CCN(c2ccc(-c3ccnn3C(=O)Nc3ccccc3)cc2)CC1 | -11.5%
Cc1nc2ccccc2cc1C(=O)N/N=C/c1cccs1 | -6.93%
O=C(Nc1nnc(COc2ccc(Cl)cc2)s1)c1cccs1 | -6.91%
COc1ccc(C2c3ccc(O)cc3Oc3ncn4nc(-c5cccnc5)nc4c32)cc1OC (centres unmarked) | -56.9%
COc1ccc(C(=O)c2ccccc2Cl)cc1 | -34.5%
CCOc1ccc(CNc2ccc(S(N)(=O)=O)cc2)cc1 | -6.78%
C=CCn1c(SCC(=O)N(C)C2CCS(=O)(=O)C2)nc2ccccc2c1=O (centres unmarked) | -50%
c1ccc2c(CN3CCOCC3)c[nH]c2c1 | 15.1%
O=C(Nc1ccccn1)c1ccc2c(c1)OCCO2 | 11.5%
Cn1c(=O)c2c(nc(CN3CCOCC3)n2CCN2CCOCC2)n(C)c1=O | 3.09%
COc1ccc(N2CC(C)Cn3c2nc2c3c(=O)[nH]c(=O)n2C)cc1 (centres unmarked) | -24.3%
CCOC(=O)C1C2C=CC3(CN(Cc4cccs4)C(=O)C13)O2 (centres unmarked) | 1.73%
S=C(NCc1ccco1)Nc1cccc(Cl)c1Cl | -3.13%
CSc1ccccc1C(=O)NC1CCCN(Cc2ccccc2F)C1 (centres unmarked) | -11.5%
COc1ccccc1N1CCN(C2CCCN(C(=O)CC(F)(F)F)C2)CC1 (centres unmarked) | 12.4%
COc1cc(C(=O)N/N=C/c2ccc(OC(=O)c3ccccc3Cl)cc2)ccc1O | -10.5%
Cc1ccc(OCc2nc(-c3ccccn3)no2)c(Br)c1 | -22.5%
Cc1ccc(-c2noc(CN(C)C(=O)c3ccc(Br)o3)n2)cc1 | -18.7%
C/C(=N\NC(=O)c1cccc(Br)c1)c1cccc(NC(=O)c2ccc(C)o2)c1 | -6.46%
Cc1c(OCC(=O)N2C[C@H]3C[C@@H](C2)c2cccc(=O)n2C3)ccc2c3c(c(=O)oc12)CCCC3 | -13.5%
CSc1ncc(CN2CCc3c([nH]c4ccccc34)C2c2cccc(C)n2)cn1 (centres unmarked) | -13.8%

Structure (SMILES) | hERG current change (%, negative = inhibition) at 10uM
O=C1C2CC=CCC2C(=O)N1c1nc2n(n1)C(c1ccccc1)CC(c1ccccc1)N2 (centres unmarked) | -52.6%
CCCC(=O)Nc1ccc(NC(=O)c2ccccn2)cn1 | -8.57%
O=C(N/N=C\c1cccc(Cl)c1)c1ccc(Cn2cccn2)o1 | -71.2%
O=C(CCC(=O)N1CCOc2ccc(Cl)cc21)NCCN1CCOCC1 | 3.97%
O=C(CN1CCN(Cc2ccccc2)CC1)Nc1ccc(-n2cnnn2)cc1 | -48%
Cc1cccc(N/C=C/C(=C(C#N)C#N)N(C)C)c1 | -24.5%
C=CCc1ccc(OCCCNC2CCCC2)c(OC)c1 | -48.1%
CCCn1c(=O)c(C(=O)NCCc2ccc(OC)c(OC)c2)c(O)c2ccccc21 | 10.5%
Cc1cc2oc(C(=O)NC3CCS(=O)(=O)C3)c(C)c2cc1C (centres unmarked) | 2.69%
COc1ccc(Cl)cc1C(=O)CSc1nnnn1C1CCCC1 | -6.05%
CCOC(=O)c1cnc2ccccc2c1NCCO | -34.8%
Cc1ccc(NC(=O)C2CCN(S(=O)(=O)c3c(C)noc3/C=C/N(C)C)CC2)cc1 | -5.19%
COc1ccc(N(CC(=O)N2CCN(Cc3ccccc3)CC2)S(C)(=O)=O)cc1 | -3%
CCCCc1cc(=O)oc2cc(C)cc(OCC(=O)NCc3ccccn3)c12 | -56.4%
CCOC(=O)C1CCN(S(=O)(=O)c2ccc(C(=O)OC)cc2)CC1 | -1.7%
CC(C)(C)CC(C)(C)NCC(O)COCCOc1ccc(Br)cc1.Cl (centres unmarked) | -32.8%
OCc1nc2ccccc2n1Cc1ccc(Cl)cc1 | 8.87%
COC(C(=O)Nc1ccc(F)c(F)c1)c1ccccc1 (centres unmarked) | -13.7%
COc1cc(C(=O)N2CCC(N3CCCCCC3)CC2)cc(OC)c1OC.O=C(O)C(=O)O | -2.57%
CCn1c(COc2ccc(=O)n(-c3ccccc3)n2)nnc1SCC(=O)OC | 9.02%
COc1ccc(CCNC/C=C/c2ccccc2)cc1.Cl | -51.4%
COc1ccc(-c2nn(-c3ccccc3)cc2C(=O)NCC2CCCO2)cc1 (centres unmarked) | -0.557%
